# Assay outcomes deposited in PubChem BioAssay by National Center for Advancing Translational Sciences (NCATS).
# TDP1 inh = qHTS Assay for Inhibitors of Tyrosyl-DNA Phosphodiesterase (TDP1); Tyrosyl-DNA phosphodiesterase 1 (Homo sapiens), Q9NUW8; AID 485290, 2010; Potency, µM (series often up to 130 µM), for inactives: top-dose activity change, negative = inhibition, usual class: inhibitors; recombinant TDP1, AlphaScreen DNA substrate cleavage; actives 0.28% (n = 350,000); further: potency means the concentration at half of the fitted maximal effect; on the % scale 0 is the no-effect control and ±100 the full control effect; nearly all actives have a fitted effect of over 40% in size
# Target sequence (Q9NUW8 whole entry, looked up): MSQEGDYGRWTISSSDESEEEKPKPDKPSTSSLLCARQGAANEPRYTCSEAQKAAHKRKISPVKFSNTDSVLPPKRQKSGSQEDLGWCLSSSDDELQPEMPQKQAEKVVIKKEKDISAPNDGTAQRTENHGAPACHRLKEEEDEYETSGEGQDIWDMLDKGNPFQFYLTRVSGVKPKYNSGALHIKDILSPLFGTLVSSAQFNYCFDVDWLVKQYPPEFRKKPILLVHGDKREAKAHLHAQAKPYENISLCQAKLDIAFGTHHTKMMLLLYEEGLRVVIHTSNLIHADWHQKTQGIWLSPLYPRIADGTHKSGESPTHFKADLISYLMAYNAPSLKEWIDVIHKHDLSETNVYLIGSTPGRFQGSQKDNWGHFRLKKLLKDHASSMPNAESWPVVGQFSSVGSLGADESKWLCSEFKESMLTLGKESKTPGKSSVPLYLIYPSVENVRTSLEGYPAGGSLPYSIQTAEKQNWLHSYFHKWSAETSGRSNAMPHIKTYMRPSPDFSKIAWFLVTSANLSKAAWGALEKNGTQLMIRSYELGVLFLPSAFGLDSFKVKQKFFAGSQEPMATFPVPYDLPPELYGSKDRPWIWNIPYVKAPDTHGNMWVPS
#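 AlphaScreen read-out: signal falls as enzyme removes the 3' tyrosine-FITC from a 5'-biotinylated DNA oligo (15 nM, 5 min, RT). Enzyme was E. coli-made recombinant Tdp1 at 1 nM, exposed to compound for 15 min beforehand; beads 10 ug/ml, 10 min.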
# TDP1 cell CPT = qHTS for Inhibitors of human tyrosyl-DNA phosphodiesterase 1 (TDP1): qHTS in cells in presence of CPT. chicken DT40 Tdp1-/-;hTDP1 cells + 20 nM CPT, ATP luminescence, 48 h. Potency, µM (titrated, usually from 46.2 µM), for the others: at the highest dose activity change, negative = growth inhibition, actives largely listed as inhibitors. actives 12% (n = 420,000); further: potency means the concentration at half of the fitted maximal effect; on the % scale 0 is the no-effect control and ±100 the full control effect; nearly all actives have a fitted effect of over 55% in size
#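 Chicken DT40 Tdp1-/- cells stably complemented with human TDP1 were seeded at 400 cells/well in medium containing 20 nM camptothecin, exposed to pin-transferred compounds, and grown at 37 °C for at least 48 hr. Viability was read as ATP luminescence.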
# HepG2 tox = qHTS for Inhibitors of TGF-b: Cytotox Counterscreen. Potency, µM (top dose mostly 46.1 µM), for the others: at the top dose activity change, negative = cytotoxicity, hits mostly cytotoxic. AID 588856, 2011. actives 0.76% (n = 410,000). HepG2 CAGA-GFP viability, ATP luminescence, 18 h; further: potency means the concentration at half of the fitted maximal effect
#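 HepG2 CAGA-GFP cells (1000/well, DMEM with 1% FBS) received compound, then TGF-beta at 500 pg/mL final, and were incubated 18 hours at 37 degrees C. Viability was read by CellTiter-Glo luminescence. Media-only wells were set as complete cell-killing and DMSO as no toxicity.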
# TGFb SMAD3 inh = qHTS for Inhibitors of TGF-b | HepG2 CAGA-GFP TGF-b/SMAD3 reporter, GFP fluorescence, 18 h; TGF-beta stimulated, 500 pg/mL final | Potency, µM (series often up to 46.1 µM), for the others: at the top dose activity, negative = inhibition, most hits filed as inhibitors | actives 1.2% (n = 410,000) | AID 588855, 2011; further: potency means the concentration at half of the fitted maximal effect; on the % scale 0 is the no-effect control and ±100 the full control effect; nearly all actives have a fitted effect of over 65% in size
#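 HEPG2 CAGA-GFP reporter cells (1000/well, DMEM with 1% FBS) received compounds, then recombinant TGF-beta at 500 pg/mL final for 18 hours at 37 degrees C. Per-cell GFP summed per well was normalised to unstimulated and stimulated DMSO controls before curve fitting.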
# DT40 TDP1 no CPT = qHTS for Inhibitors of human tyrosyl-DNA phosphodiesterase 1 (TDP1): qHTS in cells in absence of CPT. DT40 Tdp1-/- hTDP1 cells, no CPT, ATP luminescence, 48 h. Potency, µM (doses to about 46.2 µM), without a hit: at the top dose activity change, negative = growth inhibition, hits mostly inhibitors. actives 15% (n = 420,000); further: potency means the concentration at half of the fitted maximal effect; on the % scale 0 is the no-effect control and ±100 the full control effect; nearly all actives have a fitted effect of over 55% in size
#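 Seeded 400 DT40-hTDP1 cells/well (vehicle DMSO, no 20 nM CPT); pinned compounds; ≥48 hr at 37 °C; CellTiter-Glo luminescence as viability measure.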
# IL1B secr inh = qHTS for Inhibitors of Inflammasome Signaling: IL-1-beta AlphaLISA Primary Screen. AID 743279, 2014. actives 4.7% (n = 360,000). activity change, % at 57.5 µM. THP-1 LPS/ATP IL-1B secretion, AlphaLISA, 16 h; active compounds read low; in the data active means activity change below about -50%; inconclusive means mostly about -30% to -49%; further: on the % scale 0 is the no-effect control and ±100 the full control effect
#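 THP-1 cells pretreated 1 hr with compounds (up to 57.5 uM final), then stimulated with LPS (250 ng/mL final) plus ATP (1.25 mM final); secreted IL-1B measured by AlphaLISA after 16 hr, decreased signal indicating inhibition.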
# * hit, by the source's call; u = inconclusive; x = no result shown; [ ] = remark or other dose. This is a sample that favours compounds with a hit; in the whole collection about 18% have one here. Unless noted, the call rests on the fitted dose curve; in most records, active means well fitted curve in the direction sought with a large enough effect; inconclusive means small, poorly fitted or top-dose-only effect, or another doubt; inactive means no such curve, though single readings can be large; an effect the other way counts as inactive or inconclusive.
SMILES,TDP1 inh,TDP1 cell CPT,HepG2 tox,TGFb SMAD3 inh,DT40 TDP1 no CPT,IL1B secr inh
COc1ccc(CN=C2NC(=O)CC(C(=O)Nc3ccc(Cl)cc3)S2)cc1 (centres undefined),3%,21µM*,12%,-7%,13µM*,-16
N[C@H](Cn1ccc(=O)n(Cc2ccccc2C(=O)O)c1=O)C(=O)O,4%,-10%,x,x,-8%,x
Cc1ccc(C)c(OCC(=O)NNC(=O)CCN2CCN(c3ccccc3)CC2)c1,3%,u,-5%,-5%,-23%,-10
COC(=O)c1ccc(NC(=O)CN2CCN(S(=O)(=O)c3ccc(Br)cc3)CC2)cc1,4%,u,-1%,u,18µM*,0
CN1CCN(C(=O)c2cnn(-c3ccccc3)c2NC(=O)c2ccccc2Br)CC1,-1%,4%,20%,11%,0%,9
CCN1C(=O)C(Cc2nc3ccccc3c(=O)n2C)c2ccccc21 (centres undefined),4%,u,5%,8%,15µM*,0
CC(C)Cn1c(N)c(S(=O)(=O)c2cccs2)c2nc3ccccc3nc21,-5%,16µM*,-12%,-19%,u,u
c1ccc(-c2nc(N3CCOCC3)cc(N3CCOCC3)n2)cc1,-4%,-27%,-17%,-2%,-17%,u
Cc1nc(-c2ccccc2)sc1-c1ccc(SCC(=O)Nc2cccc(C(F)(F)F)c2)nn1,x,u,3%,1%,-23%,x
Cc1ccc(NS(=O)(=O)c2cc(Br)cc3c2N(C(=O)C2CC2)CC3)cc1C,0%,2.6µM*,-17%,u,2.1µM*,x
CC(C)CCOc1ccc(C(=O)NCC2OCCc3ccccc32)cc1 (centres undefined),x,u,1%,3%,u,x
O=C(Nc1nccs1)c1ccc(N2CCOCC2)c([N+](=O)[O-])c1,10%,u,15%,8%,21µM*,-27
Clc1ccc(CON/C=N/c2ncnc3sccc23)c(Cl)c1,6%,13µM*,2%,10%,10µM*,u
O=C1CCc2cc(S(=O)(=O)NCCC(=O)N3CCN(c4cccc(Cl)c4)CC3)ccc2N1,3%,26µM*,-19%,-11%,10µM*,2
Cc1cccc(OCC(=O)Nc2cccc(C(=O)OCc3cc(=O)n4nc(C(C)C)sc4n3)c2)c1,6%,u,-18%,2%,12µM*,x
Cc1ccc(C(=O)CSc2nnc(CNc3ccc(C)cc3C)n2Cc2ccco2)cc1,8%,21µM*,-18%,u,u,-3
Cc1nc2ccc(NC(=O)CSc3ccccc3)cc2s1,-3%,u,-20%,-4%,u,5
Cc1ccc(O)c(C(=O)c2cnc3c(c2)CN(C)C(=O)N3)c1,-2%,u,-7%,14%,u,-10
COCCNc1nc(-c2ccccc2)nc2ccccc12,3%,3%,-18%,-12%,u,-9
CSc1cccc(NC(=O)Nc2ccccc2OCc2cc(=O)n3cc(C)ccc3n2)c1,0%,23µM*,-3%,3%,21µM*,x
S=C(NCCCc1cnc[nH]1)NCCCN(Cc1ccc(Cl)cc1)c1ncc(Br)cn1,x,13µM*,-91%,18µM*,7.9µM*,x
CCOc1ccccc1NC(=O)c1cnc(N2CCOCC2)c2ccccc12,4%,21µM*,-6%,19%,18µM*,x
O=C(COC(=O)CC1CC2CCC1C2)Nc1ccc(Cl)c(S(=O)(=O)N2CCOCC2)c1 (centres undefined),-3%,16µM*,-37%,-13%,u,44
Cc1ncc2c(c1CNS(=O)(=O)N(C)C)CCN(C(=O)/C=C/c1cccc(F)c1)C2,x,-12%[9.04 µM],x,x,-18%,x
CN1C(=O)c2ccccc2Sc2ccc(NC(=O)NC3CC3)cc21,2%,u,-3%,-2%,u,-1
SMILES,TDP1 inh,TDP1 cell CPT,HepG2 tox,TGFb SMAD3 inh,DT40 TDP1 no CPT,IL1B secr inh
CCOc1ccccc1CNC(=O)C1CCCN(c2nn3c(=O)cc(C)nc3s2)C1 (centres undefined),5%,8%,4%,-1%,17%,5
CCC(C)NC(=O)c1cc2c(Cl)nc3ccc(C)cc3c2s1 (centres undefined),1%,-18%,1%,-3%,u,x
Cn1nc(C(C)(C)C)cc1C(=O)NCc1ccc(N2CCCC2=O)cc1,5%,3.3µM*,-26%,-11%,2.3µM*,-12
Cc1ccc(S(=O)(=O)c2nnn3c2nc(NC2CCCCCC2)c2sccc23)cc1C,-3%,15µM*,-1%,36%,21µM*,x
O=C(Nc1nccs1)c1ccc(Cl)c([N+](=O)[O-])c1,8%,5%,-37%,u,3%,-69*
O=C(NCc1ccco1)c1ccc2c(c1)N(Cc1ccc(F)cc1)C(=O)c1ccccc1S2(=O)=O,2%,u,-46%,x,15µM*,x
COc1ccc(Cc2c(-c3ccco3)nc3c(C)cc(Br)cn23)c(C)c1,x,2.9µM*,-17%,u,2.3µM*,2
CCN(CC(=O)NCCN1CCOCC1)S(=O)(=O)c1ccc(F)cc1,x,-7%,1%,8%,-4%,-1
O=C(COC(=O)c1ccc(O)cc1O)Nc1ccc2c(c1)OCCO2,2%,9.2µM*,-30%,-22%,9.2µM*,-6
COc1ccc(/C=C/C(=O)c2ccc(O)cc2)cc1COc1ccc(F)cc1,7%,u,16µM*,u,u,-98*
c1ccc(Nc2nc(-c3ccccn3)cs2)cc1,5%,13µM*,-27%,-36%,7.3µM*,u
Cc1ccc(NC(=O)CN2CCN(S(=O)(=O)c3ccc(C(C)C)cc3)CC2)cc1F,3%,21µM*,-7%,u,u,x
COc1ccc(-c2nc3c4ccccc4ccn3c2Cc2ccsc2)cc1OC,x,u,-25%,u,u,-18
Cc1cc(C)cc(NC(=O)c2cccc3c2C(=O)N(C2CCCCC2)C3)c1,0%,-2%,-7%,0%,29%,29
